Results published in article PMC4336329 (PLoS ONE, 2015).
Screen size: about 310,000 compounds; about 14,000 (4.5%) showed an effect of 50% or more. Effects have a minus sign here. The list comes from a sample in which strong results are over-represented; it also holds similar structures and randomly drawn compounds.

What follows are compounds tested against human ether-à-go-go-related gene (hERG) potassium channel (human, UniProt Q12809) (assay: primary screen, population patch clamp on CHO cells stably expressing hERG; higher = less effect of the substance).
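Note: peak tail current of the secondary pulse compared with the same well before compound.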

human ether-à-go-go-related gene (hERG) potassium channel, sequence (Q12809 whole entry, looked up): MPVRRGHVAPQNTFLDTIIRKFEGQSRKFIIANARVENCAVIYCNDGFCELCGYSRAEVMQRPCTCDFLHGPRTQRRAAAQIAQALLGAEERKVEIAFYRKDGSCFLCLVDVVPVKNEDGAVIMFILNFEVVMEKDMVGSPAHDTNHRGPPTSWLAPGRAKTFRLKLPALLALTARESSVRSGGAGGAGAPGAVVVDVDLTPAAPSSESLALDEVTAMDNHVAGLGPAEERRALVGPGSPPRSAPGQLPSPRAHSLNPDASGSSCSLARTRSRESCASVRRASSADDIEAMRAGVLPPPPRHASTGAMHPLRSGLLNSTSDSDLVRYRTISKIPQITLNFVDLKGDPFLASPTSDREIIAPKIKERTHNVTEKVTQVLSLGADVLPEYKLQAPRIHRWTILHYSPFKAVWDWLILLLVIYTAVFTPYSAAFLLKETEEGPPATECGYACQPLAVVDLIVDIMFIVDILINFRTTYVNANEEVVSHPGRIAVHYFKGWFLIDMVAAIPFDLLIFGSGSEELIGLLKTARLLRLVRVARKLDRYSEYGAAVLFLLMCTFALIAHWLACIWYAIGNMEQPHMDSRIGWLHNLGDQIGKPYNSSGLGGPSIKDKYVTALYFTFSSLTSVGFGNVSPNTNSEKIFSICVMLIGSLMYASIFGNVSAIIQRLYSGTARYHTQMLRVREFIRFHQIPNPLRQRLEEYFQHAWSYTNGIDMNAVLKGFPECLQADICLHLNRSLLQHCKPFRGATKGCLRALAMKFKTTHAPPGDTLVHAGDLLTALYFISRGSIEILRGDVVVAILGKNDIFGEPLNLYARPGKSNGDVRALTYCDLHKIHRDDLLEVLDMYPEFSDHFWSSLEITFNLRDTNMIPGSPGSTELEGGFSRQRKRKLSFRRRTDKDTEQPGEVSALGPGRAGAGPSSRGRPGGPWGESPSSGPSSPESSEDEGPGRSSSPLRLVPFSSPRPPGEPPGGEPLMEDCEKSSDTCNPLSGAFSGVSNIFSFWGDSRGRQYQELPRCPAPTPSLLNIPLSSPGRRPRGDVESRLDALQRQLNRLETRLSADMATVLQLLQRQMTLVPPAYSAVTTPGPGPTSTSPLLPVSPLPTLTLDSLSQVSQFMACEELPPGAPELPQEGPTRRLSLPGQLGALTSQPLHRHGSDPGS

Compound | hERG current change (%, negative = inhibition) at 10uM [%]
Cc1ccc(C(=O)NNC(=O)c2cccc(S(=O)(=O)N3CCN(c4ccccc4)CC3)c2)cc1 | -25.4
COc1cccc(OC)c1C(=O)Nc1ccccc1N1CCCCC1 | -17.4
COc1ccc(-n2c(CN3CCC(C(N)=O)CC3)nc3ccc([N+](=O)[O-])cc3c2=O)c(OC)c1 | -3.9
COc1ccccc1CCNC(=O)C(=O)NCC1OCCN1S(=O)(=O)c1ccc(Br)cc1 (stereo not shown) | -25.6
COc1ccc(S(=O)(=O)n2cnc3ccccc32)cc1OC | 12.4
N#Cc1ccc(S(=O)(=O)NC2CCN(Cc3ccccc3)CC2)cc1 | -31.8
CCCOc1ccc2oc(=O)c3c(c2c1)CCCN3C(=O)CN1CCc2ccccc2C1 | -24.1
Cc1ccc(NC2=NC(=S)N(CC#N)C23CCCCC3)cc1 | -6.19
CCn1cc(C(=O)NCCCN2CCN(C)CC2)c(=O)c2cc(S(=O)(=O)N3CCc4ccccc4C3)ccc21 | -20.4
Cc1ccc(CSc2ncnc3ccccc23)cc1 | 11.3
O=C(N/C(=C\c1ccccc1)C(=O)N1CCCCCC1)c1ccccc1 | 15.2
CN(CCn1ccnc1)Cc1cn(Cc2ccccc2)nc1-c1ccc2c(c1)OCO2 | -23.2
O=C(Cc1ccccc1[N+](=O)[O-])OCC(=O)N1CCN(c2ccccc2)CC1 | -6.16
O=C(Nc1cc(C(=O)N2CCCC2)ccc1N1CCCC1)c1ccccc1 | -75.6
O=C(CCCn1c(SCC(=O)NC2CCCCC2)nc2ccccc2c1=O)NCC1CCCO1 (stereo not shown) | -61.5
CC(C)CCC(CCNCc1ccccn1)c1ccc2c(c1)OCO2.Cl (stereo not shown) | -75.5
Cc1cccn2c(=O)c3cc(C(=O)NCC(C)C)sc3nc12 | -3.21
CCOc1cc(N2CCOCC2)c(OCC)cc1NC(=O)CN1CCc2ccccc2C1 | 2.76
O=C(N/C(=C\c1ccc(Br)cc1)C(=O)N1CCOCC1)c1ccc(Br)o1 | -67.1
CC(=O)N1CCN(CC(=O)Nc2cccc(S(=O)(=O)N3CCCCCC3)c2)CC1 | -23.3
CC(C)Cc1cc(C(=O)N2CCN(C(c3ccccc3)c3ccccc3)CC2)no1 | 0.0803
C=CCOc1ccccc1CN1CCC(Oc2ccc(C(=O)N3CCCCC3)cc2)CC1 | -57.6

Compound | hERG current change (%, negative = inhibition) at 10uM [%]
COC(=O)c1ccc(N2C(=O)C3CC=CC(C)C3C2=O)cc1 (stereo not shown) | 19.3
COc1ccc(C(=O)N/N=C\c2ccoc2)cc1 | 20.8
CCC(C)NC(=O)CSc1nc2ccc(N3CCOCC3)cc2c(=O)n1CCc1ccccc1 (stereo not shown) | 3.14
CCCc1nn(C)c2c(=O)[nH]c(-c3cc(S(=O)(=O)Nc4ccc(NC(C)=O)cc4)ccc3OCC)nc12 | -21.2
Cc1ccc(-c2nc(C(F)(F)F)cc(=O)[nH]2)cc1 | 12.7
CC(C)(C)NCC(O)(c1ccc(Cl)cc1)c1ccc(Cl)cc1 | -13.8
COc1ccc(-c2ccc(-c3noc(-c4ccccc4C)n3)c(OC)n2)cc1 | 6.35
CCOc1ccc(C(=O)NCC(C)NC(=O)c2ccc(OCC)cc2)cc1 (stereo not shown) | 24.5
COc1ccc(NN=Nc2ccc([N+](=O)[O-])cc2)cc1 | 19.1
COCCn1c(C)cc(C(=O)CSc2ccc3ccccc3n2)c1C | -0.727
Cc1ccc(OCC(=O)N2CCN(c3nnc(-c4ccccc4)c4ccccc34)CC2)cc1 | -61.5
CCN(CC)CCCN1C(=O)CSC1c1ccc([N+](=O)[O-])cc1.Cl (stereo not shown) | -72.8
c1ccc(-c2nnc3ccc(N4CCCC4)nn23)cc1 | 7.51
Fc1ccccc1NC(=S)N(CCN1CCCCCC1)Cc1cccs1 | -53
O=C(O)C1C2CCC(C2)C1C(=O)NCc1ccco1 (stereo not shown) | -8.3
CCOc1ccc(N2C(=O)CSC23CCCCC3)cc1 | -3.56
Cc1ccc(S(=O)(=O)NCCCNS(=O)(=O)c2ccc(C)cc2)cc1 | -17.9
CN(C)CCCNc1ncnc2sc(-c3ccccc3)cc12.O=C(O)C(=O)O | -60.2
O=C(CSc1nc2ccsc2c(=O)n1Cc1ccccc1)NCC1CCCO1 (stereo not shown) | -25.7
NC(=O)c1ccccc1NC(=O)C1CCCO1 (stereo not shown) | 8.51
CNC(=O)c1c(NC(=O)c2ccc(S(=O)(=O)N3CCCCC3)cc2)sc2c1CCN(C(C)C)C2 | -65.8
CCOc1ccccc1Oc1coc2cc(OCC(=O)O)ccc2c1=O | 24.3

Compound | hERG current change (%, negative = inhibition) at 10uM [%]
O=C(NCC1CCCN(C(=O)c2cscn2)C1)c1ccc(-c2ccccc2)cc1 (stereo not shown) | -15.1
Cc1cccn2c(=O)c3cc(C(=O)NCc4cccnc4)c(=N)n(C(C)C)c3nc12 | -69.4
CCC1(c2ccccc2)NC(=O)N(CC(=O)Nc2ccccc2C(=O)NC2CC2)C1=O (stereo not shown) | -7.31
CCCN1CCN(CC(=O)Nc2nc3ccccc3s2)CC1 | -49.9
CCN(CC)S(=O)(=O)c1ccc(Cl)c(C(=O)Oc2cccnc2)c1 | -36.8
Cc1cn2c(=O)c(C(=O)N3CCN(c4ccccc4Cl)CC3)cnc2s1 | -62.8
CC1(C)C(=O)Nc2ccccc2N1C(=O)COC(=O)c1ccc(Cl)c(S(=O)(=O)NCc2ccccc2)c1 | -12.8
CC(C)C(CO)N1CCN(Cc2ccccc2)CCC1=O (stereo not shown) | 4.74
CCCCN(C)C(=O)c1cc2c(Cl)nc3ccccc3c2s1 | -4.12
CCN(CC)S(=O)(=O)c1ccc2[nH]c(=O)cc(C(=O)Nc3ccccc3N3CCOCC3)c2c1 | -18.9
COc1cc(C(=O)NCCOc2ccc(F)cc2)c(Br)c(OC)c1OC | 3.42
COc1cc(NC(=O)c2ccc(C)cc2C)ccc1NC(=O)c1cc2ccccc2o1 | 6.61
CC(CCc1ccc(O)cc1)NCCc1ccc(O)c(O)c1.Cl (stereo not shown) | -13.9
COc1ccc(-c2cnnc(N/N=C/c3ccc(O)c(OC)c3)n2)cc1 | -50.1
O=C(CNC(=O)CNC(=O)c1ccc(Cl)cc1Cl)NCc1cccc(Cl)c1 | -1.95
O=c1[nH]c(C2CCN(S(=O)(=O)c3ccc(S(=O)(=O)NC4CC4)cc3)CC2)nc2c1nnn2Cc1ccc(F)cc1 | 3.81
Cc1oc2c(c(C)cc3oc(=O)c(CC(=O)N[C@@H](CC(C)C)C(=O)O)c(C)c32)c1C | 15.8
CCN(CC(=O)Nc1c(F)cccc1F)C(=O)CCN1C(=O)c2cccc([N+](=O)[O-])c2C1=O | 16.2
CCOC(=O)c1c(-c2ccccc2)oc2cc(Br)c(O)cc12 | 3.65
COc1ccccc1CN(Cc1ccco1)S(=O)(=O)c1ccc(-n2cnnn2)c(OC)c1 | 7.21
O=C(OCC(=O)N1CCCc2ccccc21)c1ccccc1NCCO | -15.9
O=C(CCNS(=O)(=O)c1ccc2c(c1)CCC(=O)N2)NCc1ccc2c(c1)OCO2 | 0.608

Compound | hERG current change (%, negative = inhibition) at 10uM [%]
NC(=O)CSc1nc2c(sc3ccccc32)c(=O)n1CCCC(=O)NCC1CCCO1 (stereo not shown) | -16.8
OCC1(Cc2ccccc2)CCN(Cc2ccc(C(F)(F)F)cc2)CC1 | -72.9
CC(C)N(Cc1nccn1C)C(=O)c1cc(COc2ccc(F)cc2Cl)on1 | 0.188
CCCCCN(C(=O)COC(=O)CSc1ccc([N+](=O)[O-])cc1)c1c(N)n(CCCC)c(=O)[nH]c1=O | -40.5
CCCN(CCC)c1ncnc2nc[nH]c12 | -7.36
O=C(c1ccc(-n2cncn2)c([N+](=O)[O-])c1)N1CCN(S(=O)(=O)c2ccc(F)c(F)c2)CC1 | -72.7
CS(=O)(=O)Nc1ccc(C(=O)NCCSCc2ccccc2)cc1 | -45.1
Cl.O=C(/C=C/c1ccccc1)Nc1ccc(N2CCCCC2)cc1 | 5.7
CC(C)(C)OC(=O)NCCc1nnc(SCC(=O)Nc2cccc(Cl)c2)o1 | 6.91
COCCN(CCOC)S(=O)(=O)c1ccc(NC(=O)c2cnccn2)cc1 | 13.1
Cn1ncc(Cl)c(Oc2ccc(Cl)cc2)c1=O | -17
O=C(c1cc(-c2ccco2)nc2ccccc12)N1CCN(Cc2ccccc2)CC1 | -42.8
O=C(NCCc1nc2ccccc2[nH]1)c1ccc([N+](=O)[O-])cc1 | -56.8
O=C(OCC(=O)N1CCCc2ccccc21)c1cccc(C(F)(F)F)c1 | -6.7
CCc1ccc2nc(Nc3nc(COC)cc(=O)[nH]3)nc(C)c2c1 | -73.3
CC1CCCN(C(=O)CCS(=O)(=O)c2ccc3c(c2)n(C)c(=O)c(=O)n3C)C1 (stereo not shown) | 1.25
CCOC(=O)c1c(NC(=S)Nc2ccccc2)sc2c1CCN(CCc1ccccc1)C2 | -64.1
COc1cccc(C2=CC(=O)C[C@H](c3ccc(OC)c(OC)c3)C2)c1 | -40
NC(=O)c1nsc(C(=O)N(c2ccc(F)cc2)C(C(=O)NC2CCCC2)c2ccncc2)c1N (stereo not shown) | -0.193
